# Bioassay records deposited in PubChem BioAssay by National Center for Advancing Translational Sciences (NCATS).
# In the library only some 10% were active in any assay of this set; here they are far more common.
# JMJD2A Tudor inh – JMJD2A Tudor domain (human) inhibition; O75164; AlphaScreen JMJD2A-Tudor / H3K4me3 peptide binding; Potency, µM (doses to about 114 µM), most hits filed as inhibitors; 390,000 tested, 4.4% active; AID 504339; further: nearly all actives have a fitted effect of over 50% in size
# BAZ2B inh – inhibitors of human BAZ2B bromodomain | AID 504333 | Potency, µM (top dose mostly 114 µM), actives largely listed as inhibitors | AlphaScreen BAZ2B-H3K14Ac peptide displacement | Q9UIF8 | 360,000 tested, 4.4% active; further: nearly all actives have a fitted effect of over 60% in size
#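 In this displacement format the biotinylated H3(5-23) peptide acetylated at Lys14 serves as ligand at 50 nM, with BAZ2B at 50 nM in PBS pH 7.4 containing 0.01% Tween-20. Donor and acceptor beads are 10 ug/mL final.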
# HP1b binding inh – inhibitors of HP1-beta chromodomain binding to methylated histone tails | P83916 | AlphaScreen HP1-beta / biotin-H3K9me3 peptide binding | Potency, µM (titrated, usually from 114 µM), hits mostly inhibitors | 390,000 tested, 0.56% active; further: nearly all actives have a fitted effect of over 70% in size
# Target sequence (P83916 whole entry, looked up): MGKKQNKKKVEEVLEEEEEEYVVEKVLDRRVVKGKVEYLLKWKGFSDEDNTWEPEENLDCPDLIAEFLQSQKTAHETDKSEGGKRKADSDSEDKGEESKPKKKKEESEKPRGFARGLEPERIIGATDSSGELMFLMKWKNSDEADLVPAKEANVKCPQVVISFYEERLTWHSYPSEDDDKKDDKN
#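 Compound inhibition of the preformed complex between 50 nM HP1-beta and 50 nM biotinylated H3K9me3 peptide was read by AlphaScreen. Buffer was PBS pH 7.4 with 0.01% Tween-20. Incubations ran 30 min at room temperature, with 10 ug/mL donor/acceptor beads.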
# G9a block – G9a (human) methyltransferase inhibition | Q96KQ7 | 350,000 tested, 8.8% active | G9a H3K9 monomethylation, AlphaScreen, 2 h | Potency, µM (series often up to 102 µM), hits mostly inhibitors; further: nearly all actives have a fitted effect of over 75% in size
# Target sequence (Q96KQ7 913-1193 limits assumed): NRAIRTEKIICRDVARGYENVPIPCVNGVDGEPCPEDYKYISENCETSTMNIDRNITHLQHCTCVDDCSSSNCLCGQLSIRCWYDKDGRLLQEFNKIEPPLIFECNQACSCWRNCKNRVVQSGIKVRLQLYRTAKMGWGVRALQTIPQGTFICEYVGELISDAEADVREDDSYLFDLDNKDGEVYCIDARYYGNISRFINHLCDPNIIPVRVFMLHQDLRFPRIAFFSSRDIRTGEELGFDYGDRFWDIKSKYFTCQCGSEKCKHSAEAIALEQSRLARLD
#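 Step 1: enzyme (final 20 nM) with compound, 15 min RT. Step 2: substrate peptide 500 nM and SAM 20 uM, 2 h RT. Step 3: anti-H3K9me1 antibody and AlphaScreen beads, 10 min, then plate read.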
# Six1-Eya2 blk – blocks human Six1 binding to Eya2; 360,000 tested, 0.56% active; AlphaScreen GST-Six1/His-Eya2 binding, biochemical; stronger effect = lower value; AID 651725; activity change, % (no concentration beside the values); in the data active means activity change below about -65%; inconclusive means mostly about -30% to -63%
#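 Homogeneous AlphaScreen proximity assay pairing GST-Six1 with His-tagged Eya2 (added as 5X mix: 250 nM and 500 nM) in 50 mM Tris pH 8.0, 300 mM NaCl, 1 mM TCEP. Glutathione donor and nickel acceptor beads; 1 h, 37 °C, dark.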
# CtBP-E1A blk – blocks the CtBP interaction with E1A. AlphaScreen GST-E1A/His-CtBP binding, 1536-well; stronger effect = lower value. activity change, % (test concentration not listed). 340,000 tested, 0.49% active. AID 651724; in the data active means activity change below about -65%; inconclusive means mostly about -30% to -63%
#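 Steps: dispense buffer (Tris pH 8.0, NaCl 300 mM, TCEP 1 mM, BSA, Tween 20); add 5X protein mix (GST-E1A, His-CtBP, 125 nM each); pin 23 nL compound; 2 h at 37 °C, dark; add 5X beads (50 ug/mL); 1 h; read.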
# Hits are given with their value; n = inactive; u = inconclusive; x = no result given; [ ] = dose if it differs, or a comment. Unless noted, the call rests on the fitted dose curve; in most records, active means well fitted inhibition curve with a large enough effect; inconclusive means small, poorly fitted or top-dose-only effect; inactive means no such curve, though single readings can be large or run the other way.
SMILES,JMJD2A Tudor inh,BAZ2B inh,HP1b binding inh,G9a block,Six1-Eya2 blk,CtBP-E1A blk
CCCN1C(=O)/C(=C/c2ccc(C)s2)SC1=Nc1ccc(OC)cc1,u,u,n,n,n,n
CC(=O)N1c2ccccc2C(C)(c2ccc(C)cc2)CC1(C)C (stereo not drawn),n,n,n,n,x,x
Cn1cc(Cl)c(C(=O)NNC(=S)NCc2ccco2)n1,n,n,n,39.8µM,n,x
CCN(C(=O)Cn1c(=O)oc2cc(S(=O)(=O)N3CCCC3)ccc21)c1cccc(C)c1,n,n,n,n,x,x
CC(C)(C)Sc1ccc(N)nc1,n,u,n,50µM,n,n
CC1CCN(S(=O)(=O)c2ccc3c(c2)N(CC(=O)NC(C)c2ccccc2)C(=O)CS3)CC1 (stereo not drawn),n,n,n,n,x,x
CCN(CC)C1=CC2=CC(=C(C#N)C#N)CCC2CC1 (stereo not drawn),n,n,n,n,n,n
COc1cc(O)ccc1C1CC(=O)Nc2c1c(=O)nc(SCc1ccccc1C)n2C (stereo not drawn),n,n,n,n,x,x
CCOc1ccc(C2=CC(c3cc(Br)ccc3F)n3ncnc3N2)cc1Cl (stereo not drawn),n,n,n,n,x,x
CCCC1=NN2C(=N)/C(=C\c3ccc(SCc4ccco4)o3)C(=O)N=C2S1,50µM,45µM,u,8.9µM,n,n
CNC(=O)C1CCN(Cc2cc3ccccc3n2Cc2cccc(C)c2)CC1,n,u,n,n,x,x
Cc1ccc(C)c(C(=O)CSc2n[nH]c(-c3ccncc3)n2)c1,89µM,n,n,n,n,n
Cc1ccc(C)c(N2CCN(c3ncccc3[N+](=O)[O-])CC2)c1,40µM,32µM,n,n[2.33 µM],n,u
CN(C)c1ccc(CNC(=O)C2Cc3c(-c4ccccc4Oc4ccccc4)ccnc3O2)cc1 (stereo not drawn),x,x,x,x,-66,u
c1csc(-c2nn3c(-c4ccncc4)nnc3s2)c1,x,n,x,n,x,x
O=C(O)c1cc(Br)ccc1NN=C1CCCCC1,n,n,n,2.82µM,n,n
S=c1[nH]nc(-c2ccncc2)n1/N=C/c1cccc2ccccc12,x,n,x,1.1µM,x,x
COc1ccccc1NC(=O)CSc1n[nH]c(-c2ccccn2)n1,3.5µM,4.5µM,n,n,-95,-90
CCc1cccc(C)c1NC(=O)Cn1c(=O)n(-c2ccc(C)cc2)c(=O)c2c1cnn2C,n,n,n,n,x,x
CCOC(=O)/C(=N\Nc1ccccc1Cl)N1CCN(C)CC1,n,n,n,n,n,n
Cc1ccc(-c2n[nH]c(=S)n2/N=C/c2cccn2C)cc1,22.4µM,n,n,1.12µM,n,n
Cc1ccc(C(=O)Cn2cncn2)cc1,n,n,n,50.1µM,n,n
Cc1cc2c(cc1C)[n+](C)cn2CC(O)COCc1ccccc1 (stereo not drawn),u,n,n,5.6µM,n,n
Cc1ccc(Cl)cc1N1CCN(C(=O)c2cnn(-c3ccc(Cl)cc3)c2C2CCNCC2)CC1,n,u,n,8.91µM,x,x
O=C(/C=C/c1ccco1)NCC(=O)N/N=C/c1ccc([N+](=O)[O-])cc1,14µM,u,u,u,n,x
SMILES,JMJD2A Tudor inh,BAZ2B inh,HP1b binding inh,G9a block,Six1-Eya2 blk,CtBP-E1A blk
O=C(CNC(=O)c1ccccc1)OC(Cc1ccccc1)C(=O)Nc1cc(C(F)(F)F)ccc1Cl (stereo not drawn),n,x,x,x,x,x
COc1ccc(C2Nc3ccccc3C(=O)N2Cc2ccccc2)cc1COc1ccccc1OC (stereo not drawn),n,x,x,x,x,x
CCOC(=O)c1cccc(NC(=O)C2CCN(S(=O)(=O)c3c(C)noc3/C=C/c3ccc(C)cc3)CC2)c1,n,n,n,n,x,x
CC1CC(C)(C)NC(=S)S1 (stereo not drawn),n,n,n,8.9µM,n,n
O=C(CSC1=NNC(c2ccccn2)S1)Nc1ccc(C(F)(F)F)cc1 (stereo not drawn),39.8µM,56.2µM,n,n,-90.7,-95.2
COc1cc(C(=O)OCc2cc(=O)n3nc(C(C)C)sc3n2)cc(OC)c1OC,n,u,u,n,x,x
CC1CCCN(Cc2nc3c(c(=O)n(C)c(=O)n3C)n2Cc2ccc(Cl)cc2Cl)C1 (stereo not drawn),n,x,n,n,x,x
O=C(Nc1cc(Cl)ccc1N1CCOCC1)c1ccc(Br)o1,n,u,n,25µM,n,n
CCCN(CCO)Cc1ccc2ccccc2c1,n,n,n,n,n,n
N#CC1=C2SCN(C3CCCCC3)CN2C(=O)CC1c1c(F)cccc1Cl (stereo not drawn),22µM,x,u,2.8µM,x,x
COc1ccc(-c2n[nH]c(=S)n2/N=C/c2cccn2C)cc1,6.31µM,n,u,1.12µM,n,x
CCC(C)NC(=O)c1c2c(nc3ccccc13)C(=O)N(C1CCCCC1)C2 (stereo not drawn),n,n,n,n,x,x
Cc1cc(C)cc(OCC(=O)Nc2c(C)ccc3nsnc23)c1,n,n,n,n,x,x
CCOC(=O)c1ccc(N=c2scc(C)n2CC)cc1,39.8µM,39.8µM,u,22.4µM,n,n
CNC(=S)N(Cc1ccco1)Cc1cc2cc3c(cc2[nH]c1=O)OCCO3,n,n,n,79µM,n,n
O=[N+]([O-])c1cccnc1N1CCCCC1,u,n,n,n,n,n
O=C(Nc1nc2ccc(Oc3ccccc3)cc2s1)c1cc([N+](=O)[O-])ccc1N1CCOCC1,n,u,n,15.8µM,u,n
CCN(CC)CCNC(C(=O)Nc1cccc(C(C)=O)c1)c1ccccc1 (stereo not drawn),1.12µM,56.2µM,u,u,n,n
O=C(C1=C(O)C(=O)N(CCCN2CCOCC2)C1c1ccccn1)c1cc2ccccc2o1 (stereo not drawn),n,u,n,39.8µM,n,n
O=C(CSC1=Nc2ccccc2N=C(c2ccc(F)cc2)C1)Nc1ccc(Cl)cc1,n,n,n,n,x,x
CCCOc1ccc(C(=O)Nc2cc(-c3nn4c(C)nnc4s3)ccc2C)cc1,39.8µM,n,n,n,n,n
O=C(c1ccc(N2CCOCC2)c([N+](=O)[O-])c1)N1CCCCC1,n,n,n,n,n,n
CN(CC(=O)Nc1cccc(F)c1)C(=O)c1ccc(N2C(=O)c3ccccc3C2=O)cc1,n,n,n,n[12.7 µM],n,n
COC(=O)c1sccc1-c1ccc(C(N)=O)o1,x,u,x,50.1µM,x,x
CC(C)(Oc1ccc(Cl)cc1)C(=O)Nc1nnc2n1CCS2,79µM,u,n,n,x,x
O=C(COc1ccc(F)cc1)Nc1nnc(S(=O)(=O)N2CCc3ccccc32)s1,n,u,n,n,x,x
COc1cc2c3c(c1)c(N=NC(N)=S)c(O)n3C(C)(C)C=C2C,n,n,n,x,n,n
CCOc1ccc(NC(=O)c2cc(F)c(F)cc2Cl)cc1OCC,n,n,n,n,n,-97
